Active and inactive are the calls of the source. Rule for the calls: active = hit-call score of the fitted dose curve at least 0.9, where 1 is the maximum; inactive = score below 0.9.
Assays:
Conditions in all cases: mRNA level, 48 h; actives raise or lower the signal
[1] = read-out: Insulin Like Growth Factor 1 (IGF1), IGF1 (gene 3479); experiment: LTEA_HepaRG_IGF1: Life Technologies and Expression Analysis (LTEA) Assay for Insulin Like Growth Factor 1 (IGF1) using HepaRG (AID 2283506)
Outline: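 Expression measured by TaqMan qRT-PCR on a Fluidigm array, with three housekeeping genes for normalisation, after 48 h treatment of HepaRG cells. Top concentration 100 uM with half-log steps, 0.5% DMSO vehicle, bidirectional fit.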

[2] = read-out: Intercellular Adhesion Molecule 1 (ICAM1), ICAM1 (gene 3383); experiment: LTEA_HepaRG_ICAM1: Life Technologies and Expression Analysis (LTEA) Assay for Intercellular Adhesion Molecule 1 (ICAM1) using HepaRG (AID 2283507)
Outline: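 Gain or loss of transcript in HepaRG hepatic cells is quantified by qRT-PCR after 48 h chemical exposure (up to 100 uM, half-log steps), with DMSO as baseline.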

[3] = read-out: Insulin-like growth factor-binding protein 1 (IGFBP1), IGFBP1 (gene 3484); experiment: LTEA_HepaRG_IGFBP1: Life Technologies and Expression Analysis (LTEA) Assay for Insulin-like growth factor-binding protein 1 (IGFBP1) using HepaRG (AID 2283508)
Outline: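 mRNA induction or loss was quantified by qRT-PCR after 48 h chemical exposure of human HepaRG cells, with 0.5% DMSO as vehicle and baseline. Concentration-response over eight points up to 100 uM.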

[4] = read-out: Interleukin 6 (IL6), IL6 (gene 3569); experiment: LTEA_HepaRG_IL6: Life Technologies and Expression Analysis (LTEA) Assay for Interleukin 6 (IL6) using HepaRG (AID 2283509)
Outline: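 Transcript levels, normalized to three housekeeping genes, were quantified by qRT-PCR after 48 h chemical treatment of HepaRG cells. Eight-point half-log series from 100 uM in 0.5% DMSO, duplicates. Fitted both directions against DMSO baseline.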

[5] = read-out: Interleukin 6 Receptor (IL6R), IL6R (gene 3570); experiment: LTEA_HepaRG_IL6R: Life Technologies and Expression Analysis (LTEA) Assay for Interleukin 6 Receptor (IL6R) using HepaRG (AID 2283510);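 for AC50: differentiated human HepaRG liver cells in serum-free induction medium; TaqMan qRT-PCR signal normalized to ACTB GAPDH and POLR2A housekeeping genes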
Outline: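 IL6R transcript level by qRT-PCR after 48 h chemical exposure (8-point, half-log, max 100 uM, 0.5% DMSO vehicle) of HepaRG cells in serum-free induction medium. Normalized to three housekeeping genes; curves fitted in both directions relative to DMSO.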

[6] = read-out: Keratin 19 (KRT19), KRT19 (gene 3880); experiment: LTEA_HepaRG_KRT19: Life Technologies and Expression Analysis (LTEA) Assay for Keratin 19 (KRT19) using HepaRG (AID 2283512)
Outline: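 Gene-expression endpoint in the human liver line HepaRG after 48 h exposure to up to 100 uM test chemical with 0.5% DMSO vehicle; KRT19 mRNA by qRT-PCR, analyzed bidirectionally versus DMSO.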

[7] = read-out: JUN Transcription Factor, JUN (gene 3725); experiment: LTEA_HepaRG_JUN: Life Technologies and Expression Analysis (LTEA) Assay for JUN Transcription Factor using HepaRG (AID 2283513)
Outline: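 mRNA measured by TaqMan qRT-PCR after 48 h chemical exposure of HepaRG cultures; normalization to three housekeeping genes. Duplicate eight-point half-log curves from 100 uM in 0.5% DMSO; gain or loss fitted against DMSO baseline.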

[8] = read-out: Lipase C (LIPC), LIPC (gene 3990); experiment: LTEA_HepaRG_LIPC: Life Technologies and Expression Analysis (LTEA) Assay for Lipase C (LIPC) using HepaRG (AID 2283514)
Outline: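 LIPC expression was quantified by qRT-PCR against three housekeeping genes (ACTB, GAPDH, POLR2A). Differentiated human HepaRG cells received eight half-log doses (top 100 uM, 0.5% DMSO) in duplicate for 48 h; fitting bidirectional relative to DMSO.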

[9] = read-out: Lipoprotein lipase (LPL), LPL (gene 4023); experiment: LTEA_HepaRG_LPL: Life Technologies and Expression Analysis (LTEA) Assay for Lipoprotein lipase (LPL) using HepaRG (AID 2283515)
Outline: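 LPL transcript levels quantified by TaqMan qRT-PCR against three housekeeping genes after 48 h chemical treatment of HepaRG cells. Eight-point half-log series from 100 uM in 0.5% DMSO, tested in duplicate; bidirectional fitting versus vehicle.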

[10] = read-out: Potassium channel subfamily K member 1 (KCNK1), KCNK1 (gene 3775); experiment: LTEA_HepaRG_KCNK1: Life Technologies and Expression Analysis (LTEA) Assay for Potassium channel subfamily K member 1 (KCNK1) using HepaRG (AID 2283511)
Outline: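 KCNK1 transcript measured by TaqMan qRT-PCR against three housekeeping genes, after HepaRG cells were treated 48 h with eight half-log concentrations (top 100 uM, 0.5% DMSO). Curves fitted bidirectionally relative to vehicle.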

In the case of `CN(C)CCCN1c2ccccc2Sc2ccc(Cl)cc21`, the AC50 [1] is reported as 77.7 µM (active), the AC50 [2] is reported as 77.7 µM (active) and the AC50 [3] is reported as 72.8 µM (active). The AC50 [4] was 77 µM (active), the AC50 [5] was 44.7 µM (active) and the AC50 [6] was 82.9 µM (active). For the same compound, the AC50 [7] was 94 µM (active), the outcome [8] was “inactive” and the outcome [9] was “inactive”.
With `O=C(NS(=O)(=O)/C=C/c1cccs1)c1ccc(F)cc1Br` the AC50 [1] was 31.1 µM (active), the outcome [2] was “inactive” and the outcome [3] was “inactive”. The outcome [4] was “inactive”, the outcome [5] was “inactive” and the outcome [6] was “inactive”. The outcome [7] was “inactive”, the outcome [8] was “inactive” and the outcome [9] was “inactive”.
In the case of `OCC(CO)n1cnc(-c2ccc(F)cc2)c1-c1ccnc(Oc2ccccc2)n1`, the outcome [1] is reported as “inactive”, the outcome [2] is reported as “inactive” and the outcome [3] is reported as “inactive”. The outcome [4] was “inactive”, the outcome [5] was “inactive” and the outcome [10] was “inactive”. For the same compound, the outcome [6] was “inactive”, the outcome [7] was “inactive” and the outcome [8] was “inactive”. The outcome [9] was “inactive”.
For `CCCC[C@H]1CN(CC2CCOCC2)C(=O)OC12CCN(C1(C)CCN(C(=O)c3c(C)ncnc3C)CC1)CC2`, the outcome [1] was “inactive”, the outcome [2] was “inactive” and the outcome [3] was “inactive”. For the same compound, the outcome [4] was “inactive”, the outcome [5] was “inactive” and the outcome [6] was “inactive”. For the same compound, the outcome [7] was “inactive”, the outcome [8] was “inactive” and the outcome [9] was “inactive”.
For `COC(=O)CCCC(=O)OC`, the outcome [1] was “inactive”, the outcome [2] was “inactive” and the outcome [3] was “inactive”. For the same compound, the outcome [4] was “inactive”, the outcome [5] was “inactive” and the outcome [7] was “inactive”. The outcome [8] was “inactive” and the outcome [9] was “inactive”.
With `CS(=O)(=O)c1ccc([C@@H](C[C@H]2CCC(=O)C2)C(=O)Nc2cnccn2)cc1Cl` the AC50 [1] was 1.24 µM (active), the AC50 [2] was 1.48 µM (active) and the AC50 [3] was 2.29 µM (active). For the same compound, the outcome [4] was “inactive”, the AC50 [5] was 16.8 µM (active) and the AC50 [7] was 1.43 µM (active). For the same compound, the AC50 [8] was 1.08 µM (active) and the AC50 [9] was 0.934 µM (active).
`CN(C)C(=O)NC1(c2ccccc2)CCN(CC[C@@]2(c3ccc(F)c(F)c3)CN(C(=O)c3ccccc3)CCO2)CC1` was tested, and the AC50 [1] was 15.7 µM (active), the outcome [2] was “inactive” and the outcome [3] was “inactive”. For the same compound, the outcome [4] was “inactive”, the outcome [5] was “inactive” and the outcome [7] was “inactive”. For the same compound, the AC50 [8] was 47 µM (active) and the AC50 [9] was 31.8 µM (active).
`Cc1occc(=O)c1O` was tested, and the outcome [1] was “inactive”, the outcome [2] was “inactive” and the outcome [3] was “inactive”. For the same compound, the outcome [4] was “inactive”, the outcome [5] was “inactive” and the outcome [10] was “inactive”. The outcome [6] was “inactive”, the outcome [7] was “inactive” and the outcome [8] was “inactive”. The outcome [9] was “inactive”.
With `CC(N)=O` the outcome [1] was “inactive”, the outcome [2] was “inactive” and the outcome [3] was “inactive”. For the same compound, the outcome [4] was “inactive”, the outcome [10] was “inactive” and the outcome [6] was “inactive”. The outcome [7] was “inactive”, the outcome [8] was “inactive” and the outcome [9] was “inactive”.
For `CC(C)(O)c1ccc(CNC(=O)c2cccnc2Oc2ccc(F)cc2)cc1`, the AC50 [1] was 50 µM (active), the outcome [2] was “inactive” and the outcome [3] was “inactive”. The outcome [4] was “inactive”, the outcome [5] was “inactive” and the outcome [6] was “inactive”. For the same compound, the outcome [7] was “inactive”, the outcome [8] was “inactive” and the outcome [9] was “inactive”.
`C#CC(O)C(CC)CCCC` (stereo unspecified) was tested, and the outcome [1] was “inactive”, the outcome [2] was “inactive” and the outcome [3] was “inactive”. The outcome [4] was “inactive”, the outcome [10] was “inactive” and the outcome [7] was “inactive”. For the same compound, the outcome [8] was “inactive” and the outcome [9] was “inactive”.
`NC=O` was tested, and the outcome [1] was “inactive”, the outcome [2] was “inactive” and the outcome [3] was “inactive”. The outcome [4] was “inactive”, the outcome [7] was “inactive” and the outcome [8] was “inactive”. The outcome [9] was “inactive”.
For `OCC(O)CO`, the outcome [1] was “inactive”, the outcome [2] was “inactive” and the outcome [3] was “inactive”. For the same compound, the outcome [4] was “inactive”, the outcome [6] was “inactive” and the outcome [7] was “inactive”. For the same compound, the outcome [8] was “inactive” and the outcome [9] was “inactive”.
In the case of `CCCCCCCCCC[N+](C)(C)[O-]`, the outcome [1] is reported as “inactive”, the outcome [2] is reported as “inactive” and the outcome [3] is reported as “inactive”. For the same compound, the outcome [4] was “inactive”, the outcome [10] was “inactive” and the outcome [6] was “inactive”. The outcome [7] was “inactive”, the outcome [8] was “inactive” and the outcome [9] was “inactive”.
In the case of `CCCCOC(=O)CCCCC(=O)OCCCC`, the outcome [2] is reported as “inactive”, the outcome [3] is reported as “inactive” and the outcome [4] is reported as “inactive”. The outcome [5] was “inactive”, the outcome [10] was “inactive” and the outcome [6] was “inactive”. The outcome [7] was “inactive”, the outcome [8] was “inactive” and the outcome [9] was “inactive”.
With `c1ccc2occc2c1` the outcome [2] was “inactive”, the outcome [3] was “inactive” and the outcome [4] was “inactive”. For the same compound, the outcome [5] was “inactive”, the outcome [10] was “inactive” and the outcome [6] was “inactive”. For the same compound, the outcome [7] was “inactive”, the outcome [8] was “inactive” and the outcome [9] was “inactive”.
For `C/C=C/C=C/C(=O)O`, the outcome [1] was “inactive”, the outcome [2] was “inactive” and the outcome [3] was “inactive”. For the same compound, the outcome [4] was “inactive”, the outcome [7] was “inactive” and the outcome [8] was “inactive”. For the same compound, the outcome [9] was “inactive”.
For `CCCCCCCCCCCCCCOS(=O)(=O)O`, the outcome [2] was “inactive”, the outcome [3] was “inactive” and the outcome [4] was “inactive”. The outcome [5] was “inactive”, the outcome [10] was “inactive” and the outcome [7] was “inactive”. The outcome [8] was “inactive” and the outcome [9] was “inactive”.
For `CCCCCCCC(=O)OC`, the outcome [1] was “inactive”, the outcome [2] was “inactive” and the outcome [3] was “inactive”. The outcome [4] was “inactive”, the outcome [10] was “inactive” and the outcome [7] was “inactive”. The outcome [8] was “inactive” and the AC50 [9] was 12.4 µM (active).
With `O=C1CCCCC1` the outcome [1] was “inactive”, the outcome [2] was “inactive” and the outcome [3] was “inactive”. The outcome [4] was “inactive”, the outcome [10] was “inactive” and the outcome [7] was “inactive”. For the same compound, the outcome [8] was “inactive” and the outcome [9] was “inactive”.
For `Cn1cnc2c1c(=O)[nH]c(=O)n2C`, the outcome [1] was “inactive”, the outcome [2] was “inactive” and the outcome [3] was “inactive”. The outcome [4] was “inactive”, the outcome [6] was “inactive” and the outcome [7] was “inactive”. The outcome [8] was “inactive” and the outcome [9] was “inactive”.
For `CC(=O)OC1CC(C)OC(C)O1` (stereo unspecified), the outcome [2] was “inactive”, the outcome [3] was “inactive” and the outcome [4] was “inactive”. For the same compound, the outcome [5] was “inactive”, the outcome [10] was “inactive” and the outcome [7] was “inactive”. The outcome [8] was “inactive” and the outcome [9] was “inactive”.

Reference: PubChem BioAssay (EPA / NIEHS)
